Screening results from PubChem.
Rows were chosen to be rich in hits. Some 7.3% of all compounds tested hit in one or more screens of this group.
SMN2 splice enh: qHTS Assay for Enhancers of SMN2 Splice Variant Expression; Potency, µM (titrated, usually from 46.1 µM), hits mostly activators; HEK293 SMN2-luciferase splicing reporter, luminescence, 30-36 h; hit rate 2.8% among 210,000; further: nearly all actives have a fitted effect of over 55% in size
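HEK293 cells carry an SMN2 minigene-luciferase reporter in which exon 7 inclusion puts luciferase in frame. Cells were seeded at 2000 cells/well, attached for 10-12 hours, then exposed to compounds for 30-36 hours at 37C before ONE-Glo luminescence.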
FLuc modulator: qHTS profiling assay for firefly luciferase inhibitor/activator using purifed enzyme and Km concentrations of substrates (counterscreen for miR-21 project) | purified FLuc, Km substrates, luminescence inhibition | Potency, µM (series often up to 57.5 µM), usual class: inhibitors | hit rate 6.9% among 360,000; further: nearly all actives have a fitted effect of over 55% in size
Target sequence (P08659 whole entry, looked up): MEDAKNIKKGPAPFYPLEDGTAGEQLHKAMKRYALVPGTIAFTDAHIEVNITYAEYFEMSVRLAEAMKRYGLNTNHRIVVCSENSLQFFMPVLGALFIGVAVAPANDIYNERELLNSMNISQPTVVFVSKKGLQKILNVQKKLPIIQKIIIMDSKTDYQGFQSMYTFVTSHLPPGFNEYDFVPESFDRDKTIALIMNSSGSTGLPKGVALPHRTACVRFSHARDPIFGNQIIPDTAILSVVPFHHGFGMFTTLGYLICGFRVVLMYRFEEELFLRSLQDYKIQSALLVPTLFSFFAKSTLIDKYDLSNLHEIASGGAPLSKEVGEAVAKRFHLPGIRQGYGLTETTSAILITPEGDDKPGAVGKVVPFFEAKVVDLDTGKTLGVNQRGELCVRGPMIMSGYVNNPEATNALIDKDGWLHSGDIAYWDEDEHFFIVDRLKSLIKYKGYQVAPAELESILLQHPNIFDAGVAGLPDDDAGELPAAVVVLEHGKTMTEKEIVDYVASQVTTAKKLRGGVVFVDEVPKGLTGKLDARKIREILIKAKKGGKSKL
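Purified P. pyralis luciferase, 10 nM final, with Km-level 10 uM D-luciferin and 10 uM ATP in 50 mM Tris acetate pH 7.5, 10 mM Mg acetate, 0.01% Tween-20, 0.05% BSA; 6-point qHTS titration about 60 µM downward; luminescence read.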
KinaseGlo FLuc: Counterscreen for Luciferase (Kinase-Glo TM) Inhibition. hit rate 0.28% among 200,000. AID 1379, 2008. Luciferin 4-monooxygenase (Photuris pensylvanica), Q27757. Kinase-Glo luciferase, ATP luminescence, 8 min. Potency, µM (series often up to 38.3 µM), usual class: inhibitors; further: nearly all actives have a fitted effect of over 60% in size
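Kinase-Glo luciferase light output from ATP and luciferin was measured with 10 uM ATP, within the enzyme's linear range. Buffer: 50 mM imidazole pH 7.2, 50 mM KCl, 7 mM MgCl2, 0.01% Tween 20, 0.05% BSA; luminescence read after 8 min at ambient temperature.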
Rab9 promoter act: qHTS Assay for Rab9 Promoter Activators. Huh7 Rab9 promoter-luciferase reporter, luminescence, 24 h. Potency, µM (doses to about 9.22 µM), usual class: activators. hit rate 2.8% among 320,000; further: nearly all actives have a fitted effect of over 60% in size
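Luminescence from Amplite-detected luciferase (10 minutes, ambient) reports Rab9 promoter activation. Before that, stable Rab9-luciferase Huh7 cells (1500/well, reduced-serum OP-MEM I plus 10% FBS) were exposed to compound for 24 hours at 37C.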
NPC1 prom act: qHTS Assay for NPC1 Promoter Activators; Huh7 NPC1 promoter luciferase reporter, 24 h; Potency, µM (series often up to 9.22 µM), most hits filed as activators; hit rate 2.4% among 320,000; further: nearly all actives have a fitted effect of over 60% in size
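Readout is luciferase luminescence, reflecting NPC1 promoter activation in stably transfected Huh7 cells after 24 h compound exposure at 37 °C in reduced-serum medium with 10% FBS.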
ELG1 genotoxic: qHTS screen for small molecules that induce genotoxicity in human embryonic kidney (HEK293T) cells expressing luciferase-tagged ELG1 | Potency, µM (top dose mostly 46 µM), most hits filed as activators | hit rate 1.3% among 330,000 | AID 504466, 2011 | HEK293T ELG1-luciferase reporter, luminescence, 16 h; further: nearly all actives have a fitted effect of over 60% in size
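HEK293T cells expressing luciferase-tagged ELG1 were treated with compound or DMSO for 16 hr at 37°C. Luciferase activity was then read after 30 min with ONE-Glo at room temperature; rising signal flags genetic stress.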
Of the large screens only hits and unclear results are named; the others gave an inactive call; ! = repeats disagree. The call rests on the fitted dose curve; in most records, active means well fitted curve in the direction sought with a large enough effect; inconclusive means small, poorly fitted or top-dose-only effect, or another doubt; inactive means no such curve, though single readings can be large; an effect the other way counts as inactive or inconclusive.

Cc1ccccc1-n1nc(CO)c(C(=O)NCC(c2ccccc2)c2ccccc2)n1	none (no result: KinaseGlo FLuc, Rab9 promoter act, NPC1 prom act, ELG1 genotoxic)
C[C@@](N)(Cc1ccc(O)c(O)c1)C(=O)O	none (no result: FLuc modulator, Rab9 promoter act, NPC1 prom act, ELG1 genotoxic)
Cc1ccc(NC(=O)c2ccc3nsnc3c2)c(Cl)c1	FLuc modulator 1.5µM, Rab9 promoter act 0.32µM, NPC1 prom act 0.5µM, ELG1 genotoxic inconclusive (no result: SMN2 splice enh, KinaseGlo FLuc)
Cc1ccc(CNC(=O)Nc2cccs2)cc1	SMN2 splice enh 15.8µM, FLuc modulator 12µM, Rab9 promoter act inconclusive, NPC1 prom act inconclusive
CC(=O)c1ccc(NC(=S)N2CCCC(CO)C2)cc1 (stereo unspecified)	SMN2 splice enh 16µM, FLuc modulator 8.5µM, Rab9 promoter act inconclusive, NPC1 prom act inconclusive, ELG1 genotoxic inconclusive
O=Cc1cc(N=Nc2cccc(C(=O)O)c2)ccc1O	FLuc modulator 10.7µM, Rab9 promoter act inconclusive, NPC1 prom act inconclusive
CCc1cccc(NC(=O)c2sc3nc4n(c(=O)c3c2C)CCC4)c1	FLuc modulator 16.9µM, Rab9 promoter act 2.82µM, NPC1 prom act 2µM, ELG1 genotoxic inconclusive (no result: SMN2 splice enh, KinaseGlo FLuc)
O=C(NCc1ccccn1)C(=O)N/N=C/c1ccc2c(c1)OCO2	FLuc modulator 17µM (no result: SMN2 splice enh)
C=CCSc1nsc(NC(=O)Nc2ccc(F)cc2)n1	FLuc modulator 23.9µM (no result: SMN2 splice enh, KinaseGlo FLuc)
Cc1ccc(NC(=O)CNC(=O)Cc2cccc3ccccc23)nc1	none (no result: SMN2 splice enh, KinaseGlo FLuc)
N#Cc1c(N)nc2c(c1N)CC(CO)O2 (stereo unspecified)	none
CCc1ccc(C(=O)c2cn(CC(=O)Nc3ccc4c(c3)OCCO4)c3ccc(CC)cc3c2=O)cc1	none (no result: KinaseGlo FLuc, Rab9 promoter act, NPC1 prom act, ELG1 genotoxic)
CCOc1ccc(-c2cc(C(=O)NCCc3ccc(C)cc3)c3ccccc3n2)cc1	FLuc modulator 1.3µM (no result: SMN2 splice enh, KinaseGlo FLuc, Rab9 promoter act, NPC1 prom act, ELG1 genotoxic)
Cc1cc(C(=O)Nc2ccc(Br)cc2)cs1	FLuc modulator 19µM, Rab9 promoter act 0.63µM, NPC1 prom act inconclusive, ELG1 genotoxic 6.5µM (no result: SMN2 splice enh, KinaseGlo FLuc)
CCCCOc1ncnc2c1[nH]c1ccc(OC)cc12	SMN2 splice enh inconclusive, FLuc modulator 1.7µM, Rab9 promoter act 1.4µM, NPC1 prom act 0.56µM, ELG1 genotoxic inconclusive
Cc1nn(-c2ccccc2)c(/N=C/c2ccc(O)cc2)c1-c1ccccc1	SMN2 splice enh 17.8µM, Rab9 promoter act inconclusive, NPC1 prom act inconclusive
Cc1nc2ccccn2c1C(=O)N/N=C/c1ccc([N+](=O)[O-])o1	none
COc1ccccc1NC(=O)CSc1nnc(CCNC(=O)c2ccc(C)cc2)n1C	FLuc modulator 15µM (no result: SMN2 splice enh)
CCCC(=O)Nc1nnc(S(=O)(=O)N(C)Cc2ccc(Cl)cc2)s1	none (no result: SMN2 splice enh, KinaseGlo FLuc, Rab9 promoter act, NPC1 prom act, ELG1 genotoxic)
COc1ccc(-c2nc(C3CCCCC3)no2)cc1OC	FLuc modulator 15.1µM, Rab9 promoter act 2µM, NPC1 prom act inconclusive, ELG1 genotoxic inconclusive
Cc1ccc2oc(-c3cccc(NC(=S)NC(=O)/C=C/c4ccco4)c3)nc2c1	FLuc modulator 15µM, Rab9 promoter act inconclusive
O=C(NCCc1ccccc1)c1ccc2nc(N3CCCCC3)sc2c1	FLuc modulator inconclusive (no result: KinaseGlo FLuc, Rab9 promoter act, NPC1 prom act, ELG1 genotoxic)
Cc1cc(Cl)ccc1OCC(=O)Nc1nc(-c2cccnc2)cs1	none (no result: SMN2 splice enh, KinaseGlo FLuc)
CN(C)c1cccc(C(=O)OCC(=O)N(C)c2ccccc2)c1	none (no result: SMN2 splice enh, KinaseGlo FLuc)
COc1ccc(CCNC(=O)CCc2c(C)c3ccc(O)c(C)c3oc2=O)cc1	none (no result: SMN2 splice enh, KinaseGlo FLuc, Rab9 promoter act, NPC1 prom act, ELG1 genotoxic)
COc1ccc(CCNC(=O)Cc2c(C)c3cc4c(C(C)(C)C)coc4c(C)c3oc2=O)cc1OC	none (no result: KinaseGlo FLuc, Rab9 promoter act, NPC1 prom act, ELG1 genotoxic)
Cc1ccccc1NC(=O)c1ccc(NC(=O)c2ccco2)cc1	FLuc modulator inconclusive, ELG1 genotoxic inconclusive
CSc1ccc(NC(=O)NCc2ccccc2)cc1	FLuc modulator inconclusive, Rab9 promoter act 4.47µM, NPC1 prom act 4.47µM, ELG1 genotoxic inconclusive (no result: SMN2 splice enh, KinaseGlo FLuc)
c1ccc(CNc2nc(-c3cccnc3)cs2)cc1	FLuc modulator inconclusive
O=C(COC(=O)c1cc2ccccc2oc1=O)Nc1cccc(S(=O)(=O)N2CCCCCC2)c1	ELG1 genotoxic inconclusive
Cc1ccc(C)c(C(=O)COC(=O)CN2C(=O)C3C4CCC(C4)C3C2=O)c1 (stereo unspecified)	none (no result: SMN2 splice enh, KinaseGlo FLuc)
